Assay outcomes from PubChem BioAssay.
PP5 inh: PP5 phosphatase inhibitors, primary screen, biochemical, fluorescence; Serine/threonine-protein phosphatase 5 (Homo sapiens), P53041; 320,000 compounds, 0.18% hits; purified PP5c, OMFP substrate fluorescence; AID 1987, 2009; inhibition, % at 6.7 µM;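 active = inhibition above the campaign's mean inhibition across all tested compounds plus 3 SD, cut at about 9.5% in these data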;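 note: 0% = DMSO only and 100% = 100 µM cantharidin control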
Target sequence (P53041 whole entry, looked up): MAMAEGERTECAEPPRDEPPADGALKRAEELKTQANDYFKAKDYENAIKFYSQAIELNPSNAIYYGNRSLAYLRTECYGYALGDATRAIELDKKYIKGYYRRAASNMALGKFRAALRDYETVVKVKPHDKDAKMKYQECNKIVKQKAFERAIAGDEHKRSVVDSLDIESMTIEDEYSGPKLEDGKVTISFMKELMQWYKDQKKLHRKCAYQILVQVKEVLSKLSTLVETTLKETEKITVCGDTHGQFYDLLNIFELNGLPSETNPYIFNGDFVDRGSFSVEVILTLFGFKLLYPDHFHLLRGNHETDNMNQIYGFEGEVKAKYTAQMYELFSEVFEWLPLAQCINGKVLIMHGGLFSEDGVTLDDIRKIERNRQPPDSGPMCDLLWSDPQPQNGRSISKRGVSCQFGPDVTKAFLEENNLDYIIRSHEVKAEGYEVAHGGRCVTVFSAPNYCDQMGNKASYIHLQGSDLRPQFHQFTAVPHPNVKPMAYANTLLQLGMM
ALR H2O2 inh: inhibitors of human ALR sulfhydryl oxidase, primary screen, biochemical, H2O2 detection, HRP-luminol luminescence, single point; FAD-linked sulfhydryl oxidase ALR (Homo sapiens), P55789; purified ALR, DTT oxidation; inhibition, % (no concentration beside the values); 290,000 compounds, 3.8% hits; AID 485317, 2010;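 active = mean replicate inhibition above about 79%, with every replicate also reaching it, limit read from the data; inconclusive = only one of the two criteria met; inactive = mean below limit and not every replicate reaching it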
PP1 counter: PP1-alpha phosphatase inhibitors, primary screen, counter-screen for PP5 inhibitor project, biochemical, fluorescence, OMFP substrate, single point. AID 2235, 2010. inhibition, % at 6.7 µM. Serine/threonine-protein phosphatase PP1-alpha catalytic subunit (Homo sapiens), P62136. 320,000 compounds, 0.9% hits. purified PP1alpha;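 active = inhibition above the mean inhibition of all tested compounds plus 3 SD, computed separately for each screening campaign, cut at about 15% in these data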
Calb FLC: C. albicans growth inhibition with fluconazole, primary screen, CaCi-2 strain, Alamar Blue fluorescence; 300,000 compounds, 0.57% hits; C. albicans CaCi-2 (fluconazole-resistant clinical isolate) + fluconazole, 48 h; AID 1979, 2009; growth inhibition, % (test concentration not listed);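 active = growth inhibition above about 58% in most replicates, limit read from the data, passing the limit was not always enough; inconclusive = exactly half the replicates above a set limit; inactive = most replicates below a set limit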;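 note: all wells also contain fluconazole at 8 µg/ml as a sub-toxic cotreatment; 0% = median of DMSO wells and 100% = median of geldanamycin control wells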
CSC inhib: cancer stem cell viability inhibitors, primary screen, luminescence. AID 2717, 2010. cancer stem cell-like cells viability. inhibition, % at 7.5 µM. 300,000 compounds, 1.1% hits; in the data active = inhibition above about 75%; inconclusive = no clear call, values can overlap the other calls; tested in HMLE shEcad cells
PP1 inh confirm: PP1 phosphatase inhibitors, confirmation, biochemical, fluorescence, OMFP substrate, triplicate. shares compounds with PP1 counter. purified PP1alpha. inhibition, % at 6.7 µM. 1,900 compounds, 52% hits;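 active = mean PP1 inhibition above a set limit taken from the earlier primary screen, cut at about 15% in these data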
PP5 inh counter: PP5 phosphatase inhibition by PP1 hits, confirmation, counter-screen for PP1 inhibitor project, biochemical, fluorescence, triplicate; shares compounds with PP1 counter; purified PP5c, OMFP fluorescence; inhibition, % at 6.7 µM; 1,900 compounds, 4% hits; AID 2360, 2010;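 active = mean PP5 inhibition over triplicate wells above about 9.5% taken from the earlier PP1 screen, limit read from the data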
* = called active by the depositor; ? = inconclusive; nt = no result given. An excerpt weighted towards active compounds, which were near 5.4% of everything screened.

SMILES	PP5 inh	ALR H2O2 inh	PP1 counter	Calb FLC	CSC inhib	PP1 inh confirm	PP5 inh counter
O=c1cc(-c2ccc([N+](=O)[O-])cc2)nc2cc(-c3ccc(F)cc3)[nH]n12	0	nt	35*	1	-8	34*	1
O=C(O)C1=NN(c2ccccc2)C(=O)C1	-3	2	29*	5	-15	-3	-4
COc1ccc(CCC(=O)OCc2csc(CC(=O)Nc3ccc(C)cc3)n2)cc1OC	nt	-2	nt	nt	-22	nt	nt
COc1ccc(OC)c(/C=C/C(=O)OCC(=O)Nc2nnc(-c3ccccc3)o2)c1	1	6	33*	nt	nt	28*	-2
CCC(C)(C)NC(=O)C(c1cccn1C)N(Cc1ccc(OC)cc1)C(=O)Cn1nnc2ccccc21 (stereo not drawn)	0	0	30*	-15	13	25*	2
O=c1cc(-c2ccccc2)nc2c(-c3ccccc3)c(C(F)(F)F)[nH]n12	2	nt	33*	3	90*	33*	0
N#Cc1ccc(-c2ccc3c(c2)OCO3)nc1SCC(=O)OCc1ccccc1	3	-14	18*	-1	4	10	1
COc1cc(/C=C/C(=O)OCC(=O)Nc2ccc3c(c2)OCO3)ccc1O	nt	nt	nt	nt	25	nt	nt
Cc1ccc(/C=C/c2ccc3cccc(O)c3n2)s1	3	-44	20*	-4	40	16*	2
CCN(CC)S(=O)(=O)c1cccc(C(=O)N/N=C/c2ccccc2OCC(=O)O)c1	2	4	2	-6	-23	nt	nt
CCN1CCN(C(c2ccc(C(F)(F)F)cc2)c2ccc3cccnc3c2O)CC1 (stereo not drawn)	3	22	18*	-2	104*	-6	-1
COc1cc(/C=C(\C#N)c2nc3ccc(C)cc3[nH]2)c([N+](=O)[O-])cc1OC	1	19	-1	-3	-3	nt	nt
CCOC(=O)C1C(=O)CC(C)(O)C(C(=O)OCC)C1c1ccc(Br)o1 (stereo not drawn)	1	6	-5	-4	-7	nt	nt
O=S(=O)(c1cccc(Br)c1)N1CCN(c2ccnc3cc(Cl)ccc23)CC1	4	-2	6	3	28	nt	nt
CC(=O)c1cccc(NC(=O)c2sc(Cl)nc2C)c1	1	nt	-3	0	-4	nt	nt
COc1ccc(C2C3C=CCC(c4cccc(-c5ccc(C)cc5)c4)C3C(=O)N2Cc2ccccc2)cc1Cl (stereo not drawn)	-1	9	18*	-30	2	0	-6
CC1(C)C(c2cccs2)=[N+]([O-])C2(CCCCC/C2=N\O)N1O (stereo not drawn)	0	11	-11	-3	nt	nt	nt
CCCCCCCCCCCCCCCC[n+]1ccc(/C=N/O)cc1	8	-2	54*	nt	100*	32*	15*
CN(C)c1ccc(-c2cc(O)c3ncccc3c2)cc1	1	6	21*	nt	115*	21*	-4
Cc1c(C(=O)Nc2nc3ccccc3[nH]2)oc2ccccc12	0	5	-1	1	-7	nt	nt
O=C(Nc1ccccc1N1CCCC1)c1cccc(-c2cc3ccccc3oc2=O)c1	0	3	18*	7	90*	19*	-1
CCOc1ccc(N2CSC3=C(C#N)C(c4ccco4)CC(=O)N3C2)cc1 (stereo not drawn)	4	9	31*	-6	-3	13	13*
CS(=O)(=O)c1cnc(-c2ccccc2)nc1Oc1ccc(F)cc1	-2	-15	7	-6	-1	nt	nt
COC(=O)c1ccc(NC(=O)c2ccc(NC(=O)c3ccco3)cc2)cc1	2	nt	30*	-9	10	26*	-2
CC(C)c1ccc(NC(=S)NC2CCCCCC2)cc1	1	10	3	-27	-8	nt	nt
SMILES	PP5 inh	ALR H2O2 inh	PP1 counter	Calb FLC	CSC inhib	PP1 inh confirm	PP5 inh counter
Cc1ccc(/C=C/C(=O)Nc2ccc([N+](=O)[O-])cc2)o1	4	8	1	-3	43	nt	nt
CCCCCCN(C(=O)CCCCCN1C(=O)NC(c2ccc(-c3ccccc3)cc2)C(C(=O)OCc2ccccc2)=C1C)C(C(=O)NCCCC)c1ccc(OCC(=O)OC)cc1 (stereo not drawn)	-1	-4	30*	-2	-2	20*	-2
Cc1cc(C(=O)CS(=O)(=O)c2ccc(Cl)cc2)cc(C)c1O	2	nt	6	15	2	nt	nt
COc1ccc2[nH]cc(CCNC(=S)NC3CCCC3)c2c1	1	34	0	-3	-8	nt	nt
CNC[C@H](Cc1ccccc1)NC[C@@H](Cc1cccc2ccccc12)NCCc1ccc(C)cc1	6	-42	20*	111*	108*	-6	1
COc1ccc(-c2nn(C)c(=O)c3ccccc23)cc1NC(=O)Cn1nc(-c2ccccc2)c2ccccc2c1=O	3	-17	24*	-7	15	18*	-2
Cc1cc(F)ccc1S(=O)(=O)N1CCCCC1CCNC(=O)C(=O)NCCN1CCOCC1 (stereo not drawn)	-2	-57	-6	8	-14	nt	nt
CN(CC(=O)Nc1cccc(F)c1)C(=O)c1ccc(N2CCCC2)c([N+](=O)[O-])c1	0	nt	-6	-8	5	nt	nt
CN(Cc1c(C(=O)N/N=C/c2c(F)cccc2Cl)nnn1-c1nonc1N)c1ccccc1	4	0	5	nt	-4	nt	nt
CCOC(=O)c1ccc(NC(=O)CSc2nnc(CCc3ccc(C)o3)n2-c2ccccc2)cc1	3	-46	19*	-4	-10	14	-3
COc1ccc(O)c(/C=N/Nc2nc(Nc3ccccc3)nc(-n3nc(C)cc3C)n2)c1	5	-9	21*	-3	92*	25*	5
O=C(COC(=O)CC1c2ccccc2CCN1S(=O)(=O)c1ccccc1)Nc1ccccc1 (stereo not drawn)	2	-6	5	3	3	nt	nt
O=C(c1ccc(F)cc1)c1cc2ccccc2o1	0	-3	-2	-15	nt	nt	nt
Cc1ccccc1NC(=O)Cn1c(O)c(N=NC(=O)c2ccccc2O)c2ccccc21	2	0	20*	3	1	24*	-5
CCOC(=O)Cc1csc(NC(=O)c2sc3nc4cc(C)ccc4cc3c2N)n1	1	5	28*	24	-15	33*	-2
Cc1noc(C)c1C(=O)Nc1ccccc1C(=O)NCCc1ccccc1	4	-4	21*	4	1	0	-2
COc1ccc(/C=N/NC(=O)C(C)n2nnc3ccccc32)cc1OC (stereo not drawn)	1	31	-1	1	-5	nt	nt
O=C(NC1CCCC1)c1nc2c(nnn2Cc2cccc(Cl)c2)c(=O)[nH]1	-2	58	21*	-6	8	9	-2
